Only some compounds are listed: those with a hit (about 19% of all), similar ones and a draw of the others.
HT1080-NT tox = kills 2HG-producing HT-1080-NT fibrosarcoma cells; HT-1080-NT fibrosarcoma viability, CellTiter-Glo ATP luminescence, 48 h; Potency, µM (doses to about 46.1 µM), for inactives: at the top dose activity, negative = less viability, actives largely listed as cytotoxic; 360,000 tested, 1.6% active; AID 686970;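 note: NT is the 2HG producing partner of a matched IDH1 knockdown line; potency is the fitted concentration of half-maximal effect; 0% = DMSO-treated cells and -100% = media-only wells without cells; nearly all actives have a fitted effect of over 55% in size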
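750 cells/well, RPMI + 5% FBS; 2 h settle, compound pin-transfer, 48 h at 37 degrees C. CellTiter-Glo 10 min RT, luminescence. Normalized to DMSO and media-only wells.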
uPA surface inh = blocks generation of uPA at the cell surface; cell surface uPA generation assay, qHTS; Potency, µM (top dose mostly 38.3 µM), without a hit: at the top dose activity change, negative = inhibition, usual class: inhibitors; 330,000 tested, 0.31% active; AID 540303; active = well fitted inhibition curve with a large enough effect; inconclusive = small, poorly fitted or top-dose-only effect; inactive = no such curve, though single readings can be large or run the other way; tested in mouse RAW 264.7 cells; note: potency is the fitted concentration of half-maximal effect; nearly all actives have a fitted effect of over 55% in size
HT1080 IDH1KD tx = kills HT-1080 cells with IDH1 knockdown; Potency, µM (highest dose often 46.1 µM), for inactives: at the highest dose activity, negative = toxicity, hits mostly cytotoxic; HT-1080 IDH1 knockdown viability, ATP luminescence, 48 h; 360,000 tested, 2% active;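 note: potency is the fitted concentration of half-maximal effect; 0% = DMSO wells and -100% = cell-free medium wells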
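HT-1080-IDH1KD cells (IDH1 knocked down), 750/well in RPMI with 5% FBS, treated with compound 48 h at 37 degrees C. Viability by CellTiter-Glo luminescence, normalised to DMSO and no-cell wells; concentration-response curves classed.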
DT40 TDP1 no CPT = qHTS for Inhibitors of human tyrosyl-DNA phosphodiesterase 1 (TDP1): qHTS in cells in absence of CPT. DT40 Tdp1-/- hTDP1 cells, no CPT, ATP luminescence, 48 h. Potency, µM (doses to about 46.2 µM), for the others: at the highest dose activity change, negative = growth inhibition, usual class: inhibitors. 420,000 tested, 15% active. AID 686978, 2013; note: potency is the fitted concentration of half-maximal effect; nearly all actives have a fitted effect of over 55% in size
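Luminescent ATP content (CellTiter-Glo) served as the growth readout. Knockout chicken DT40 cells expressing human TDP1 were exposed to compounds without camptothecin for a minimum 48 hr at 37 °C.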
IL-1B inflam inh = inhibitors of inflammasome signaling (IL-1 beta secretion); THP-1 LPS/ATP IL-1B secretion, AlphaLISA, 16 h; active compounds read low; activity change, % at 57.5 µM; 360,000 tested, 4.7% active; in the data active = activity change below about -50%; inconclusive = mostly about -30% to -49%
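Secreted IL-1B measured by AlphaLISA bead assay after 16 h compound exposure of THP-1 cells; compounds (final up to 57.5 uM) added 1 h before LPS (250 ng/mL) and ATP (1.25 mM) stimulation; lower signal means less secretion.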
DT40 TDP1 CPT = growth inhibition of DT40 Tdp1-/-;hTDP1 cells with camptothecin (screen for TDP1 inhibitors); chicken DT40 Tdp1-/-;hTDP1 cells + 20 nM CPT, ATP luminescence, 48 h; Potency, µM (series often up to 46.2 µM), for the others: at the top dose activity change, negative = growth inhibition, actives largely listed as inhibitors; 420,000 tested, 12% active; note: potency is the fitted concentration of half-maximal effect; nearly all actives have a fitted effect of over 55% in size
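Chicken DT40 Tdp1-/- cells stably complemented with human TDP1 were seeded at 400 cells/well in medium containing 20 nM camptothecin, exposed to pin-transferred compounds, and grown at 37 °C for at least 48 hr. Viability was read as ATP luminescence.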
* hit, by the source's call; ? = inconclusive; / = not tested or not shown; [ ] = another dose, or the depositor's remark. Unless noted, calls come from the whole dose curve; as a rule, active = well fitted curve in the direction sought with a large enough effect; inconclusive = small, poorly fitted or top-dose-only effect, or another doubt; inactive = no such curve, though single readings can be large; an effect the other way counts as inactive or inconclusive. Unless noted, % is set by controls: 0 for no effect and ±100 for the full control effect.

SMILES | HT1080-NT tox | uPA surface inh | HT1080 IDH1KD tx | DT40 TDP1 no CPT | IL-1B inflam inh | DT40 TDP1 CPT
O=C(CSc1nnc(-c2ccc(Cl)cc2)n1-c1ccccc1)N/N=C/c1ccccc1C(=O)O | -24.8% | -3.2% | -0.3% | -9.2% | 0.7 | 5.8%
COc1ccc(C)cc1N(CC(=O)N1CCc2ccccc2C1)S(C)(=O)=O | -3.2% | -3.3% | 0.7% | -26.5% | -1.3 | 2.4%
CC(=O)N1CCC[C@H]1C(=O)NCC1Cc2cc(F)cc(-c3ccc(F)c(C)c3)c2O1 (some centres not stated) | / | / | / | -22.8% | / | -4.1%[9.04 µM]
Cc1cccc(C)c1N/C=C/c1onc(C)c1[N+](=O)[O-] | -5.4% | -5.5% | 1.6% | -21.2% | 28.8 | -17.5%
COc1ccc(N(C)S(=O)(=O)c2cccc(C(=O)N(C)Cc3ccc(C)o3)c2)cc1 | -13.3% | -1.1% | -9.9% | ? | -18.9 | ?
Fc1ccc(-c2nc3c4ccccc4ccn3c2Cc2cccc(Cl)c2)cc1 | -33.6% | / | -23.0% | 16.4µM* | 36.8 | 16.4µM*
COc1ccc(C(=O)NC(=S)NNC(=O)c2ccco2)cc1 | -25.9% | -3.5% | ? | 20.6µM* | 47.6 | 18.4µM*
CCn1[nH]c(=O)c(=Nc2c(C)n(C)n(-c3ccccc3)c2=O)cc1-c1ccc(Cl)cc1 | -12.5% | 2.1% | -15.7% | ? | -51.6* | -9.3%
CCOC(=O)N1CCN(c2nnc(-c3ccccc3)c3ccccc23)CC1 | -2.7% | 4.1% | -14.5% | ? | ? | -8.5%
Cc1ccc(-n2ncc3c(NCc4ccco4)ncnc32)cc1C | 28.6% | 1.4% | 24.4% | 7.5% | 0.0 | 10.0%
O=C(Cc1ccc(S(=O)(=O)N2CCOCC2)s1)Nc1ccccc1N1CCCC1 | 7.5% | -0.7% | 17.1% | 14.6µM* | -1.3 | 16.4µM*
Cc1cc(-c2ccc(C)c(S(=O)(=O)NC(c3cccs3)C(C)C)c2)on1 (configuration not stated) | / | / | / | 18.4µM* | / | 18.4µM*
O=C(Nc1cccc(F)c1)Nc1ccc2c(c1)OCO2 | -20.9% | 0.5% | -25.6% | ? | -66.8* | ?
COCCCNC(=O)c1c(NC(=O)Cc2coc3cc(C)ccc23)sc2c1CCCC2 | / | / | / | 16.4µM* | / | 16.4µM*
COc1cc(C(=O)NCc2nnc(SCC(=O)Nc3nc4ccccc4s3)o2)cc(OC)c1OC | 0.6% | 4.4% | 6.5% | 10.3µM* | 21.0 | 9.2µM*
O=C(Nc1ccccc1)c1cc(C2CCCCN2C(=O)CCCc2ccccc2)on1 (configuration not stated) | 16.0% | / | 9.3% | ? | -24.0 | ?
CCOc1ccc2nc(N3CCCC(C(=O)NCCCN4CC(C)CC(C)C4)C3)sc2c1 (configuration not stated) | 16.4µM* | -0.6% | ? | 18.4µM* | -53.5* | 18.4µM*
COc1ccc(S(=O)(=O)N(CC(=O)N2CCN(c3ccccc3OC)CC2)c2ccccc2)cc1 | -21.7% | -10.3% | -22.7% | 11.6µM* | -8.5 | 20.6µM*
COc1ccc(OCc2cc(/C=N\NC(=O)c3ccccc3)ccc2OC)cc1 | 6.51µM* | -17.0% | 9.2µM* | 5.17µM* | 42.4 | 4.61µM*
Cc1onc(-c2ccccc2Cl)c1C(=O)NCc1ccco1 | -24.5% | 1.7% | -38.6% | -11.4% | -77.1* | ?
Cc1ccc(CSc2nc3c(c(=O)[nH]2)CCC3)cc1 | 1.4% | 2.1% | 16.6% | -3.6% | 20.5 | -7.0%
Cc1ccc(C2CC(=O)n3nc(-c4ccc(Cl)cc4)nc3S2)cc1 (configuration not stated) | / | / | / | -26.2% | / | -28.9%
N#Cc1ccccc1OCC(=O)N1CCN(c2ccccc2)CC1 | / | / | / | -0.3% | / | -12.0%
COCc1nnc(NC(=O)c2c(-c3c(Cl)cccc3Cl)noc2C)s1 | ? | 3.7% | 20.6µM* | ? | 19.7 | 13µM*
NC(=O)c1nsc(C(=O)N(CC(=O)NCc2ccccc2)c2ccc(F)cc2)c1N | -0.6% | -2.6% | -11.1% | -24.2% | -10.8 | -23.1%
SMILES | HT1080-NT tox | uPA surface inh | HT1080 IDH1KD tx | DT40 TDP1 no CPT | IL-1B inflam inh | DT40 TDP1 CPT
CC(C)(C)Cc1c(-c2ccccc2)nc2ccc(Cl)cn12 | -1.1% | / | 7.2% | 23.1µM* | 57.6 | 23.1µM*
CCc1nc2c(OCC3CCCCC3)cccn2c1N(C=O)Cc1ccc(OC)cc1 | ? | / | ? | 20.6µM* | -8.9 | 20.6µM*
COc1ccc(-c2cc(=O)c3c(C)cc(O)cc3o2)cc1 | 6.3% | -10.9% | 1.5% | ? | -8.4 | ?
O=C1Nc2ccccc2C(=O)N2CCC[C@@H]12 | / | / | / | -4.8%[9.04 µM] | / | -8.8%[9.04 µM]
CNC(=O)c1ccc(-c2ccc(Cl)c(Cl)c2)s1 | -16.5% | -6.6% | -27.5% | ? | 12.4 | 6.3%
COc1ccc(S(=O)(=O)N2c3ccccc3OCC2C)cc1 (configuration not stated) | 0.651µM* | -9.4% | 0.651µM* | 0.82µM* | 74.3 | 0.581µM*
COc1ccc(CCNC(=S)Nc2ccc(OC)cc2)cc1 | 5.2% | -28.0% | 9.9% | ? | 2.5 | ?
Oc1ccc2cc(Br)ccc2c1CN1CCCC1 | -12.6% | -6.1% | -13.5% | 23.1µM* | -57.5* | 28.2%
CCC1CCCCN1CCCNC(=O)c1ccc2c(c1)N(Cc1ccc(F)cc1)C(=O)c1ccccc1S2=O (configuration not stated) | 20.6µM* | -27.3% | 23.1µM* | ? | -57.9* | ?
CCCCCCCCCC(=O)N[C@@H]1c2cc(OC)c(OC)cc2C[C@H]1OCc1ccccc1 | 0.4% | 3.0% | 7.1% | -14.0% | 82.4 | -16.6%
Cc1cccc(-c2c3c(=O)n(C)c(=O)n(C)c3c3cnc4ccccc4n23)c1 | / | / | / | ? | / | -12.4%
CCOC(=O)CCC(=O)Nc1ccc([N+](=O)[O-])cc1C | ? | -0.4% | 14.3% | -4.5% | -8.1 | -5.3%
O=C(CN(Cc1ccc(Br)cc1)S(=O)(=O)c1ccccc1)NCc1cccnc1 | -7.8% | 5.1% | -7.4% | ? | -17.4 | ?
Cc1ccc(Cc2c(-c3ccc(F)cc3)nc3cc(C)ccn23)cc1 | -11.2% | / | -27.2% | 16.4µM* | -10.6 | ?
